Experimental data reported in PubChem BioAssay AID1159580 (chemical genetic matrix, 2015).
“And” between values parts separate entries of the source, which are not always exact repeats. Equal entries are not always repeated. About 2,000 (36%) of roughly 5,500 compounds were called active. Another 18% or so got no clear call; they are omitted. Rule as the data show it: active = normalized growth mostly below about 0.91 (no sharp cut-off); inconclusive = no clear call, values can overlap the other calls; inactive = mostly above about 0.92. The list shows a part of the results.

Test: chemical genetic growth profiling, strain panel (AID 1159580);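 also: tested at 20 µM; growth read once vehicle control cultures reached saturation at 30 °C; 1 = growth at the plate median or of vehicle wells; lower values mean less growth of the strain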
Details: S. cerevisiae deletion strains, growth OD

Measured: normalized growth

NNC(=O)c1ccncc1
inactive: locus YAL013W, strain DEP1, active compounds read low 1.01 | locus YAL021C, strain ccr4, active compounds read low 1.01 | locus YAL026C, strain drs2, active compounds read low 0.991 | locus YAL030W, strain snc1, active compounds read low 1.03 | locus YBL061C, strain skt5, active compounds read low 1.01 | locus YBR009C, strain hhf1, active compounds read low 0.986 | locus YBR021W, strain FUR4, active compounds read low 1.01 | locus YBR023C, strain chs3, active compounds read low 1.01 | locus YBR171W, strain sec66, active compounds read low 1.02 | locus YBR229C, strain ROT2, active compounds read low 1.01 | locus YBR231C, strain swc5, active compounds read low 1.03 | locus YBR279W, strain paf1, active compounds read low 1.01 | locus YCL011C, strain gbp2, active compounds read low 0.984 | locus YCL016C, strain dcc1, active compounds read low 0.981 | locus YCL029C, strain bik1, active compounds read low 1 | locus YCL061C, strain MRC1, active compounds read low 1.02 | locus YCL069W, strain vba3, active compounds read low 1.02 | locus YCR088W, strain abp1, active compounds read low 1.02 | locus YDL005C, strain med2, active compounds read low 1.01 | locus YDL035C, strain GPR1, active compounds read low 1.01 | locus YDL040C, strain nat1, active compounds read low 1 | locus YDL074C, strain BRE1, active compounds read low 1.03 | locus YDL101C, strain DUN1, active compounds read low 1.01 | locus YDL185W, strain tfp1, active compounds read low 0.991 | locus YDL192W, strain arf1, active compounds read low 0.995 | locus YDR001C, strain nth1, active compounds read low 1.02 | locus YDR069C, strain doa4, active compounds read low 1.02 | locus YDR101C, strain arx1, active compounds read low 0.997 | locus YDR137W, strain rgp1, active compounds read low 0.989 | locus YDR159W, strain sac3, active compounds read low 0.943 | locus YDR162C, strain NBP2, active compounds read low 1.02 | locus YDR195W, strain ref2 1 | locus YDR297W, strain sur2, active compounds read low 1.01 | locus YDR318W, strain mcm21, active compounds read low 0.993 | locus YDR334W, strain swr1, active compounds read low 1.01 | locus YDR335W, strain msn5, active compounds read low 1.01 | locus YDR388W, active compounds read low 0.992 | locus YDR392W, strain spt3, active compounds read low 0.941 | locus YDR502C, strain sam2, active compounds read low 0.993 | locus YEL003W, strain gim4, active compounds read low 1.04 | locus YEL037C, strain rad23, active compounds read low 1.02 | locus YEL061C, strain CIN8 (second series), active compounds read low 1.01 | locus YEL061C, strain CIN8, active compounds read low 1.01 | locus YER015W, strain faa2, active compounds read low 1.01 | locus YER016W, strain bim1, active compounds read low 1 | locus YER110C, active compounds read low 0.988 | locus YER111C, strain swi4, active compounds read low 1.01 | locus YER155C, strain BEM2 (second series), active compounds read low 1.03 | locus YER155C, strain BEM2, active compounds read low 1.01 | locus YER167W, strain BCK2, active compounds read low 1 | locus YFR010W, strain ubp6, active compounds read low 1.02 | locus YGL078C, strain dbp3, active compounds read low 0.992 | locus YGL086W, strain mad1, active compounds read low 1.01 | locus YGL167C, strain pmr1, active compounds read low 1 | locus YGL173C, strain kem1, active compounds read low 1.05 | locus YGL227W, strain vid30, active compounds read low 1.02 | locus YGL240W, strain doc1, active compounds read low 1.02 | locus YGL248W, strain PDE1, active compounds read low 1.01 | locus YGL253W, strain hxk2, active compounds read low 1.01 | locus YGR135W, strain pre9, active compounds read low 0.971 | locus YGR252W, strain gcn5, active compounds read low 0.943 | locus YHR013C, strain ard1, active compounds read low 0.962 | locus YHR027C, strain rpn1, active compounds read low 1.02 | locus YHR030C, strain SLT2, active compounds read low 1 | locus YHR079C, strain IRE1 (second series), active compounds read low 0.998 | locus YHR079C, strain IRE1, active compounds read low 1.01 | locus YHR094C, strain hxt1, active compounds read low 0.989 | locus YHR129C, strain ARP1, active compounds read low 1.01 | locus YHR142W, strain chs7, active compounds read low 1.01 | locus YHR200W, strain rpn10, active compounds read low 1 | locus YIL066C, strain RNR3, active compounds read low 1.02 | locus YIL073C, strain SPO22, active compounds read low 1.01 | locus YIL125W, strain kgd1, active compounds read low 1.01 | locus YIR030C, strain dcg1, active compounds read low 1 | locus YJL092W, strain hpr5, active compounds read low 1.01 | locus YJL095W, strain BCK1 (second series), active compounds read low 1.01 | locus YJL095W, strain BCK1, active compounds read low 1.02 and 0.991 | locus YJL115W, strain asf1, active compounds read low 1.01 | locus YJL129C, strain trk1, active compounds read low 1.02 | locus YJL134W, strain LCB3, active compounds read low 1.01 | locus YJL154C, strain vps35, active compounds read low 1.01 | locus YJL164C, strain tpk1, active compounds read low 0.991 | locus YJL166W, strain qcr8, active compounds read low 1.03 | locus YJL168C, strain set2, active compounds read low 0.992 | locus YJL187C, strain SWE1 (second series), active compounds read low 1.01 | locus YJR043C, strain POL32, active compounds read low 1.01 | locus YJR066W, strain TOR1, active compounds read low 0.932
